Assay outcomes deposited in PubChem BioAssay by National Center for Advancing Translational Sciences (NCATS).
Compounds with a hit are over-represented: about 11% of the library has one in this group of screens.
AMA1 RON2 block: AMA1-RON2 (P. falciparum) interaction inhibition | AlphaScreen AMA1-biotinylated RON2 peptide binding | Potency, µM (doses to about 58.2 µM), for the others: at the highest dose activity change, negative = inhibition, actives largely listed as inhibitors | hit rate 0.2% among 360,000;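 note: 0% = vehicle wells and -100% = peptide control; nearly all actives have a fitted effect of over 45% in size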
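AMA1 (3D7) with his tag at 25 nM final met compounds first, then biotinylated RON2 peptide at 25 nM; detection used donor plus acceptor beads, 10 µg/mL apiece, read by AlphaScreen after 30 min at room temperature.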
Pf growth 48h: P. falciparum growth inhibition at 48 hours (one generation); P. falciparum luciferase growth in erythrocytes, 48 h; Potency, µM (highest dose often 28.7 µM), inactives show at the highest dose activity change, negative = inhibition, most hits filed as inhibitors; hit rate 5.9% among 310,000; note: % is set by controls: 0 for no effect and ±100 for the full control effect
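Read-out is firefly luciferase luminescence from an integrated reporter in P. falciparum, so falling signal marks reduced parasite growth. Infected erythrocytes were at 2% hematocrit and 0.1% parasitemia (final) in Albumax-supplemented RPMI 1640.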
NS1 function inh: blocks influenza NS1 protein function; AID 2326; Potency, µM (series often up to 46.1 µM), for the others: at the top dose activity, positive = more growth; hit rate 0.4% among 270,000; calls by dose curve; note: actives are rising curves; nearly all actives have a fitted effect of over 50% in size
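In this qHTS, NS1 from influenza A is expressed in budding yeast, where it slows growth. Cells are switched from glucose to 2% galactose medium (pH 6.0, -URA), treated with compound, and growth recovery is read at OD600.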
Sm TGR inh: S. mansoni TGR enzyme inhibition. AID 485364. Potency, µM (series often up to 114 µM), for inactives: top-dose activity change, negative = inhibition, actives largely listed as inhibitors. Q962Y6. hit rate 3% among 360,000. purified TGR, DTNB reduction, TNB absorbance 405 nm; note: % is set by controls: 0 for no effect and ±100 for the full control effect; nearly all actives have a fitted effect of over 60% in size
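TGR 20 nM + NADPH 100 uM (dispensed conc.), cpd preinc 15 min RT; start with NADPH (500 uM addition) then DTNB (15 mM addition). Kinetic TNB absorbance, 405 nm filter. Four-parameter Hill fit across titration.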
Pf growth 96h: P. falciparum growth inhibition at 96 hour, primary screen for plastid delayed-death inhibitors | P. falciparum luciferase reporter growth, 96 h | Potency, µM (top dose mostly 28.7 µM), without a hit: top-dose activity change, negative = inhibition, most hits filed as inhibitors | hit rate 6.9% among 320,000 | AID 504834; note: % is set by controls: 0 for no effect and ±100 for the full control effect
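Parasite growth measured via integrated firefly luciferase reporter in P. falciparum. Infected erythrocytes at 2% hematocrit, 0.05% parasitemia final were treated 96 hours at 37 C under 5% CO2, and luminescence was read.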
Active calls of the source: *. Unless noted, calls come from the whole dose curve; as a rule, active = well fitted curve in the direction sought with a large enough effect; inconclusive = small, poorly fitted or top-dose-only effect, or another doubt; inactive = no such curve, though single readings can be large; an effect the other way counts as inactive or inconclusive. Potency is the fitted concentration of half-maximal effect.

`CCc1ccc(N(CC(=O)NC(C)(C)C)C(=O)CNC(=O)c2cccs2)cc1` gave AMA1 RON2 block -6%, Pf growth 48h inconclusive, NS1 function inh 24%, Sm TGR inh 12% and Pf growth 96h 19%.
`O=C(CCCSc1nc2ccccc2[nH]1)NCc1ccc(Cl)cc1` gave AMA1 RON2 block 0%, Pf growth 48h inconclusive, NS1 function inh -8%, Sm TGR inh -8% and Pf growth 96h 12µM*.
CCOC(=O)C1(CCOC)CCN(C/C=C/c2ccccc2OC)CC1 was read as AMA1 RON2 block -10%.
For CC(=O)Nc1ccc(S(=O)(=O)N2CCN=C2SCc2ccc(F)cc2)cc1 the results were AMA1 RON2 block 5%, Pf growth 48h inconclusive, NS1 function inh 8%, Sm TGR inh -7% and Pf growth 96h 15µM*.
Screening CCn1c(SCC(=O)c2c[nH]c3ccccc23)nc2cc(S(=O)(=O)N3CCOCC3)ccc21 returned AMA1 RON2 block 5%, Pf growth 48h 9.3µM*, NS1 function inh 12%, Sm TGR inh 6% and Pf growth 96h 2.3µM*.
Cc1ccc2occ(CC(=O)N(Cc3ccc(N(C)C)cc3)C3CCS(=O)(=O)C3)c2c1 (stereo not given) was read as Sm TGR inh 0%.
For CCCC1NC(=O)c2cccnc2-n2c1nc1ccc(Cl)cc1c2=O (stereo not given) the results were AMA1 RON2 block 1%.
For Cc1ccc2sc(N3CCN(C(=O)CCS(=O)(=O)c4ccc(Cl)cc4)CC3)nc2c1C the results were Sm TGR inh 8%.
Screening CC(=O)c1ccc(N2CCN(C3CCC(C(C)(C)C)CC3)CC2)cc1 (stereo not given) returned AMA1 RON2 block -10%, Pf growth 48h 147%, NS1 function inh -10%, Sm TGR inh -13% and Pf growth 96h inconclusive.
O=C(NCc1ccco1)c1ccc2nc3sc4c(c3c(=O)n2c1)CCCC4 was read as Pf growth 48h -72%, NS1 function inh -3%, Sm TGR inh 11µM* and Pf growth 96h 1.9µM*.
`COc1ccc(N2C(=O)NC(=O)/C(=C/c3ccc([N+](=O)[O-])s3)C2=O)cc1` gave AMA1 RON2 block -5%, Pf growth 48h 17%, NS1 function inh -41%, Sm TGR inh 7.1µM* and Pf growth 96h 39%.
`CCc1ccccc1NC(=O)C1CCN(C(=O)c2ccc([N+](=O)[O-])cc2)CC1` gave AMA1 RON2 block -23%, Pf growth 48h -8%, NS1 function inh -6%, Sm TGR inh 6% and Pf growth 96h 61%.
For O=S(=O)(Nc1ccc2nc(-c3ccc(Br)o3)[nH]c2c1)c1ccccc1 the results were Pf growth 48h 86%, NS1 function inh -1%, Sm TGR inh 28µM* and Pf growth 96h inconclusive.
For O=c1[nH]c(-c2cccnc2)nc2ccccc12 the results were AMA1 RON2 block 8%, Pf growth 48h 3%, NS1 function inh 4% and Sm TGR inh 5%.
COc1cccc(CN(C)CC(=O)Nc2cc(S(=O)(=O)N3CCCC3)ccc2Cl)c1OC was read as AMA1 RON2 block 19%, Pf growth 48h 12µM*, Sm TGR inh 3% and Pf growth 96h inconclusive.
Screening Nc1nc(N)c2cc(Sc3ccc4ccccc4c3)ccc2n1 returned AMA1 RON2 block 5%, Pf growth 48h 0.0074µM*, NS1 function inh -4%, Sm TGR inh 1% and Pf growth 96h inconclusive.
O=C(Cc1cccs1)N/N=C/C=C\c1ccco1 was read as AMA1 RON2 block -6%, Pf growth 48h 41%, NS1 function inh 8%, Sm TGR inh 25µM* and Pf growth 96h 180%.
COc1ccc(C(=O)Nc2cccc(-c3csc(C)n3)c2)cc1S(=O)(=O)N1CCCC1 was read as AMA1 RON2 block -1%, Pf growth 48h 12µM*, Sm TGR inh -7% and Pf growth 96h 13µM*.
O=C(C=Cc1ccccc1)NCCNC(=O)C=Cc1ccccc1 was read as AMA1 RON2 block 17%.
For COc1ccc(C(=O)N(Cc2ccco2)Cc2cccs2)c(O)c1 the results were AMA1 RON2 block -16%, Pf growth 48h 7%, NS1 function inh -54% and Sm TGR inh -1%.
